Results reported in PubChem BioAssay (NCATS).
Results filed as inconclusive are left out. Activity calls are given as the source filed them. The call rests on the fitted dose curve; in most records, active means well fitted curve in the direction sought with a large enough effect; inconclusive means small, poorly fitted or top-dose-only effect, or another doubt; inactive means no such curve, though single readings can be large; an effect the other way counts as inactive or inconclusive.

Legend:
[1] = Quantitative High-Throughput drug screen in 47 multiple myeloma cell lines against the NCATS MIPE library collection: FR4_PLB cell viability assay (AID 1918924; further: nearly all actives have a fitted effect of over 35% in size)
Outline: (§1)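 Steps: seed 500 cells per well; pin-transfer MIPE 4.0 library; incubate 48 h at 37C, 5% CO2, humidified; add CellTiter-Glo, 5 min room temperature; read luminescence.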

[2] = Quantitative High-Throughput drug screen in 47 multiple myeloma cell lines against the NCATS MIPE library collection: AMO1_DSMZ cell viability assay (AID 1918927; further: nearly all actives have a fitted effect of over 30% in size)
Outline: (§2)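 qHTS of the MIPE 4.0 collection: 500 myeloma cells/well, 48 h drug exposure at 37C in 5% CO2, then CellTiter-Glo for 5 min at room temperature before luminescence reading.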

[3] = Quantitative High-Throughput drug screen in 47 multiple myeloma cell lines against the NCATS MIPE library collection: ARD_JJKsccE7 cell viability assay (AID 1918929)
Outline: as §2

[4] = Quantitative High-Throughput drug screen in 47 multiple myeloma cell lines against the NCATS MIPE library collection: Karpas620_DSMZ cell viability assay (AID 1918959); further: nearly all actives have a fitted effect of over 30% in size
Outline: as §1

[5] = Quantitative High-Throughput drug screen in 47 multiple myeloma cell lines against the NCATS MIPE library collection: JIM3_ECACC cell viability assay (AID 1918963; further: nearly all actives have a fitted effect of over 35% in size)
Outline: as §1

[6] = Quantitative High-Throughput drug screen in 47 multiple myeloma cell lines against the NCATS MIPE library collection: EJM_DSMZ cell viability assay (AID 1918926; further: nearly all actives have a fitted effect of over 30% in size)
Outline: as §2

[7] = Quantitative High-Throughput drug screen in 47 multiple myeloma cell lines against the NCATS MIPE library collection: KMM1_JCRB cell viability assay (AID 1918960); further: nearly all actives have a fitted effect of over 30% in size
Outline: (§3)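 500 cells/well; MIPE 4.0 library pinned in; 48 h, 37 °C, 5% CO2; CellTiter-Glo ATP luminescence. Controls: DMSO = 100% viability, medium only = 0%.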

[8] = Quantitative High-Throughput drug screen in 47 multiple myeloma cell lines against the NCATS MIPE library collection: Delta47_JCRB cell viability assay (AID 1918925; further: nearly all actives have a fitted effect of over 45% in size)
Outline: as §2

[9] = Quantitative High-Throughput drug screen in 47 multiple myeloma cell lines against the NCATS MIPE library collection: KHM11_PLB cell viability assay (AID 1918962); further: nearly all actives have a fitted effect of over 35% in size
Outline: as §1

[10] = Quantitative High-Throughput drug screen in 47 multiple myeloma cell lines against the NCATS MIPE library collection: JIM1_ECACC cell viability assay (AID 1918964)
Outline: as §2

[11] = Quantitative High-Throughput drug screen in 47 multiple myeloma cell lines against the NCATS MIPE library collection: ARP1_JJKsccF8 cell viability assay (AID 1918928; further: nearly all actives have a fitted effect of over 40% in size)
Outline: as §3

[12] = Quantitative High-Throughput drug screen in 47 multiple myeloma cell lines against the NCATS MIPE library collection: Karpas417_ECACC cell viability assay (AID 1918961); settings: Karpas417 myeloma viability, CellTiter-Glo ATP luminescence, 48 h; viability (% of DMSO): at 45.8 µM (top of the series)
Outline: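 CellTiter-Glo luminescence (ATP) after 48 h compound exposure, 37C/5% CO2; 500 cells/well; MIPE 4.0 approved/investigational drugs pinned in; DMSO = 100%, media only = 0% viability.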

Measured: Potency
Potency means the concentration at half of the fitted maximal effect.

C=C[C@@H]1CN2CCC1C[C@H]2[C@H](O)c1ccnc2ccccc12 (stereo partly drawn)
inactive: [2] | [3] | [4]
active: [1] 18.7 µM | [5] 14.8 µM

Cc1nc(-c2ccc(-c3ccc(C(=O)N4CCc5cc6c(cc54)C4(CCN(C)CC4)CO6)cc3)c(C)c2)no1
inactive: [1] | [6] | [2] | [4] | [7] | [5]

C[C@]12CC[C@H]3[C@@H](CCC4=CC(=O)CC[C@@]43C)[C@H]1CC[C@H]2O
not listed: [6] | [7] | [11] | [12]
inactive: all other assays above

COc1ccc2c(c1)[C@]13CCCCC1C(C2)N(C)CC3 (stereo partly drawn)
not listed: [7] | [8] | [9] | [12]
inactive: all other assays above

CC=C(C)C(=O)O[C@H]1C(C)=C2[C@@H]3OC(=O)[C@@](C)(O)[C@@]3(O)[C@@H](OC(=O)CCC)C[C@](C)(OC(C)=O)[C@@H]2[C@@H]1OC(=O)CCCCCCC
inactive: [4]
active: [1] 0.0264 µM | [8] 0.235 µM | [6] 0.0372 µM | [9] 0.332 µM | [5] 0.264 µM

Cc1c(C(=O)c2cccc3ccccc23)c2cccc3c2n1[C@H](CN1CCOCC1)CO3
active: [1] 23.5 µM | [8] 14.8 µM | [4] 8.33 µM | [7] 5.26 µM | [9] 16.6 µM | [5] 23.5 µM

CC(=CCCC1=CCC(C2=CC(=O)OC2O)OC1O)CCC1=C(C)CCCC1(C)C (stereo not drawn)
inactive: [1] | [8] | [6] | [3] | [4] | [5] | [10]

C[C@]12CC[C@H](O)CC1=CC[C@H]1[C@H]3CCC(=O)[C@@]3(C)CC[C@@H]12
active: [2] 18.7 µM | [4] 16.6 µM | [9] 14.8 µM | [10] 0.418 µM
inactive: [1] | [5]

C[C@@]12OC(=O)[C@]1([C@@H](O)[C@@H]1C=CCCC1)NC(=O)[C@H]2CCCl
active: [1] 0.0053 µM | [6] 0.0187 µM | [2] 0.0118 µM | [11] 0.0105 µM | [3] 0.001 µM | [4] 0.0093 µM | [7] 0.0074 µM | [5] 0.0235 µM | [10] 0.0209 µM

CC(C)(C)[C@]1(O)C[C@@H]2OC(=O)C[C@@]23C(=O)O[C@@H]2OC(=O)[C@H](O)C213 (stereo partly drawn)
active: [10] 0.0332 µM
inactive: [1] | [6] | [2] | [4] | [5]

CC(O)=C(C#N)C(=O)Nc1cc(Br)ccc1Br
active: [6] 7.43 µM | [4] 5.26 µM
inactive: [8] | [5]

C=C[C@@H]1CN2CCC1C[C@@H]2[C@@H](O)c1ccnc2ccccc12 (stereo partly drawn)
active: [8] 23.5 µM | [6] 9.35 µM | [2] 5.9 µM | [4] 5.26 µM

CC=C(C)C(=O)N[C@@H](c1ccccc1)[C@@H](O)C(=O)O[C@H]1C[C@@]2(O)[C@@H](OC(=O)c3ccccc3)[C@@H]3[C@]4(OC(C)=O)CO[C@@H]4C[C@H](O)[C@@]3(C)C(=O)[C@H](OC(C)=O)C(=C1C)C2(C)C
active: [3] 0.001 µM
inactive: [1] | [6] | [11] | [5]

CC[C@H]1C=CC=CC[C@@H](C)[C@H](O)[C@@](C)(O)C(=O)[C@@H](C)[C@H](O)[C@@H](C)C(=O)[C@@H](C)[C@H](O)[C@@H](C)C=CC(=O)O[C@@H]2[C@@H](C)[C@H](CC1)O[C@]1(CC[C@H](C)[C@H](C[C@@H](C)O)O1)[C@H]2C
active: [8] 0.001 µM | [2] 0.0059 µM | [3] 0.001 µM | [4] 0.001 µM | [10] 0.001 µM

Cc1c(N)nc([C@H](CC(N)=O)NC[C@@H](N)C(N)=O)nc1C(=O)N[C@H](C(=O)N[C@@H](C)[C@H](O)[C@@H](C)C(=O)N[C@@H](C(=O)NCCc1nc(-c2nc(C(=O)NCCC[S+](C)C)cs2)cs1)[C@@H](C)O)C(O[C@H]1O[C@H](CO)[C@H](O)[C@@H](O)[C@@H]1O[C@H]1O[C@H](CO)[C@@H](O)[C@H](OC(N)=O)[C@H]1O)c1cnc[nH]1 (stereo partly drawn)
inactive: [1]
active: [8] 0.469 µM | [2] 0.296 µM | [7] 0.418 µM

CCCN1CCO[C@@H]2c3cc(O)ccc3OC[C@@H]21
inactive: [1] | [6] | [3] | [4] | [5]

C[C@]12Cc3cn[nH]c3C[C@@H]1CC[C@@H]1[C@H]2CC[C@@]2(C)[C@H]1CC[C@]2(C)O
inactive: [3] | [4] | [7] | [10]

C[C@]12COC(=O)C[C@@H]1CC[C@@H]1[C@H]2CC[C@@]2(C)[C@H]1CC[C@]2(C)O
inactive: [1] | [8] | [6] | [4] | [7] | [5] | [10]

C[C@@H]1O[C@@H](O[C@@H]2C=C3CC[C@@H]4[C@@H](CC[C@]5(C)[C@H](c6ccc(=O)oc6)CC[C@@]45O)[C@@]3(C)CC2)[C@H](O)[C@H](O)[C@H]1O
active: [1] 0.0083 µM | [8] 0.0264 µM | [6] 0.0209 µM | [3] 0.0093 µM | [4] 0.0209 µM | [12] 0.0148 µM | [9] 0.0296 µM | [5] 0.0296 µM | [10] 0.0132 µM

C=CCON=C(C[C@H]1O[C@@H]2O[C@]3(C)CC[C@@H]4[C@H](C)CC[C@@H]([C@H]1C)[C@@]24OO3)[C@H]1O[C@@H]2O[C@]3(C)CC[C@H]4[C@H](C)CC[C@@H]([C@@H]1C)[C@@]24OO3
active: [8] 0.372 µM | [6] 0.148 µM | [2] 0.118 µM | [11] 0.0209 µM | [3] 0.132 µM | [12] 0.148 µM | [9] 0.418 µM | [5] 0.372 µM

C[C@@H]1CC[C@H]2[C@@H](C)C(=O)O[C@@H]3O[C@@]4(C)CC[C@H]1[C@]32OO4
active: [4] 5.9 µM | [5] 1.48 µM
inactive: [6] | [3]

N#C[C@H](O[C@@H]1O[C@H](CO[C@@H]2O[C@H](CO)[C@H](O)[C@H](O)[C@H]2O)[C@H](O)[C@H](O)[C@H]1O)c1ccccc1
active: [1] 20.9 µM | [8] 18.7 µM | [3] 5.9 µM | [4] 9.35 µM | [9] 23.5 µM | [5] 20.9 µM

CO[C@H]1CCC(O[C@H]2C[C@H]([C@]3(C)CC[C@]4(C[C@H](O)[C@@H](C)[C@@H]([C@@H](C)C=C(C)C(=O)[C@H](C)C[C@H](C)C(=O)O)O4)O3)O[C@]3(O[C@@H]([C@H]4O[C@@](O)(CO)[C@H](C)C[C@H]4C)C[C@H]3C)[C@H]2C)O[C@H]1C (stereo partly drawn)
active: [1] 3.72 µM | [8] 1.18 µM | [6] 3.32 µM | [11] 1.18 µM | [4] 0.264 µM | [7] 0.187 µM | [5] 0.526 µM

O=C1CCC[C@@H]2[C@H]3CCCN4CCC[C@@H](CN12)[C@@H]34
inactive: [8] | [6] | [4] | [5] | [10]

CC(C)N[C@@H]1CCn2c(=O)[nH]c3cccc(c32)[C@@H]1O
active: [8] 14.8 µM | [6] 14.8 µM | [2] 5.9 µM | [11] 11.8 µM | [3] 6.62 µM | [4] 5.26 µM | [12] 1.05 µM | [9] 13.2 µM | [5] 9.35 µM

C[C@H]1CCCC=CC2C[C@H](O)C[C@@H]2[C@H](O)C=CC(=O)O1 (stereo partly drawn)
inactive: [1] | [8] | [12] | [9] | [5]

C[C@H]([C@H](O)CCC(C)(C)O)[C@H]1CC[C@@]2(O)C3=CC(=O)[C@@H]4C[C@@H](O)[C@@H](O)C[C@]4(C)[C@@H]3CC[C@]12C
not listed: [2] | [10] | [11] | [12]
inactive: all other assays above

C#C[C@]1(O)C=C[C@@H]2[C@@H]3CCC4=CC(=O)CC[C@@H]4[C@H]3CC[C@@]21CC
inactive: [1] | [6] | [11] | [4] | [5]

COc1ccc2c(c1)CN(C)CC2c1ccc(Cl)c(Cl)c1 (stereo not drawn)
active: [8] 23.5 µM | [6] 18.7 µM | [2] 23.5 µM | [3] 10.5 µM | [4] 16.6 µM | [7] 14.8 µM | [12] 14.8 µM | [10] 7.43 µM

COc1ccc(CC2NCCc3cc(OC)c(OC)cc32)cc1OC (stereo not drawn)
not listed: [2] | [9] | [10] | [11]
inactive: all other assays above

c1cc2c(cc1[C@H]1OC[C@H]3[C@H]1CO[C@H]3c1ccc3c(c1)OCO3)OCO2
inactive: [1] | [8] | [2] | [3] | [4] | [5]
